Measured values published in PubChem BioAssay (Tox21).
Results filed as inconclusive are left out. A call without a number means that no potency is given here. The source made the active and inactive calls. The call rests on the fitted dose curve; in most records, active means well fitted cell-killing curve with a large enough effect in the repeat runs; inconclusive means weak or mixed curves, or effect the other way; inactive means flat fitted curve, though single readings scatter.

test: Nuclear factor erythroid 2-related factor 2/antioxidant responsive element (Nrf2/ARE) small molecule agonists: qHTS cell viability counter screen in human keratinocytes (AID 1919968); conditions: KeratinoSens HaCaT ARE cells viability, CellTiter-Fluor, 24 h; series mostly up to 92.4 µM; further: nearly all actives have a fitted effect of over 55% in size
In short: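 Cytotoxicity was multiplexed with the Nrf2/ARE luciferase assay in the same wells. Stably transfected HaCaT keratinocytes were treated with test compounds for 23 h at 37 C. Cell viability was then measured by CellTiter-Fluor fluorescence.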
Potency means the concentration at half of the fitted maximal effect.

Row | SMILES | Potency
1 | CO[C@@H]1[C@@H](OC)[C@H](C)[C@@](O)(CC(=O)O)O[C@H]1[C@H](C)[C@H]1O[C@@]2(CC[C@@](C)([C@H]3CC[C@@](C)([C@@H]4O[C@@H]([C@H]5O[C@](C)(O)[C@H](C)C[C@@H]5C)C[C@@H]4OC4C[C@H](OC)[C@@H](OC)[C@H](C)O4)O3)O2)C[C@H](O)[C@H]1C (stereo not given in full) | 0.237 µM (active)
2 | O=Cc1ccc(O)c(O)c1O | inactive
3 | c1ccc2sc(SN3CCOCC3)nc2c1 | inactive
4 | O=C(O)Cc1ccc(Cl)cc1Cl | inactive
5 | Cc1ccc([N+](=O)[O-])c(N)c1 | inactive
6 | CCN(CC)c1ccc2c(-c3ccccc3C(=O)O)c3ccc(=[N+](CC)CC)cc-3oc2c1 | 15.4 µM (active)
7 | CCCCCCCCCC(C)C=O (stereo not given) | inactive
8 | CCC(Cl)CCC(Cl)C(Cl)CC(Cl)C(Cl)C(Cl)CCl (stereo not given) | inactive
9 | CCOc1ccc(NC(C)=O)cc1N | inactive
10 | OC[C@H]1O[C@@H](OCCc2ccc(O)cc2)[C@H](O)[C@@H](O)[C@@H]1O | inactive
11 | CCc1ccc2c(c1)C(=O)c1ccccc1C2=O | inactive
12 | CC(C)c1cccc(C(C)C)c1NC(=O)NS(=O)(=O)c1cc(C(C)(C)O)co1 | inactive
13 | [Cl][Au]([Cl])[Cl] | 3.06 µM (active)
14 | CCc1oc2ccccc2c1C(=O)c1cc(I)c(O)c(I)c1 | 5.96 µM (active)
15 | C=C[Si]1(C)O[Si](C)(C=C)O[Si](C)(C=C)O[Si](C)(C=C)O1 (stereo not given) | inactive
16 | CC1=CCC(C(C)C)C=C1 (stereo not given) | inactive
17 | Oc1ccc(N=Nc2ccccc2)cc1 | 55.2 µM (active)
18 | Cc1ccc(Cl)cc1N | inactive
19 | Oc1ccc(Cc2ccccc2)cc1 | inactive
20 | Cc1cc(-c2ccc(N=Nc3cc(S(=O)(=O)O)c4ccccc4c3N)c(C)c2)ccc1N=Nc1cc(S(=O)(=O)O)c2ccccc2c1N | inactive

Row | SMILES | Potency
21 | CC[C@]12CCCN3CCc4c(n(c5ccccc45)C(=O)C1)[C@@H]32 | inactive
22 | c1ccc2occc2c1 | inactive
23 | C=CCCCCCC | inactive
24 | COC(=O)/C=C(\C)CCC=C(C)C | inactive
25 | CCN(CCC#N)c1ccc(N=Nc2c(Cl)cc([N+](=O)[O-])cc2Cl)cc1 | inactive
26 | CCCCCC[C@@H](O)C/C=C\CCCCCCCC(=O)OC | inactive
27 | N=C(N)N | inactive
28 | NCCN1CCOCC1 | inactive
29 | O=C(c1ccccc1)c1cc(Cl)ccc1O | inactive
30 | O=C(O)C(=O)Cc1ccccc1 | inactive
31 | NCCc1cnc[nH]1 | inactive
32 | CC/C=C1/OC(=O)c2ccccc21 | inactive
33 | O=C1c2ccccc2C(=O)c2c(Cl)cccc21 | inactive
34 | COC(=O)CCCCCCCC(=O)OC | inactive
35 | OCCN1CCN(CCO)CC1 | inactive
36 | CC/C=C\CCCCCO | inactive
37 | O=C(NOCC1CC1)c1ccc(F)c(F)c1Nc1ccc(I)cc1Cl | 29.8 µM (active)
38 | c1ccc(-c2nc3ccccc3[nH]2)cc1 | inactive
39 | CC(=O)Nc1cccc(N)c1 | inactive
40 | COc1ccc(C2CNC(=O)C2)cc1OC1CCCC1 (stereo not given) | inactive
